Screening results deposited in PubChem by C. David Weaver Laboratory, Vanderbilt University.
GIRK2 activ: GIRK2 channel activation | AID 1259325 | HEK293-GIRK2 thallium flux, Thallos fluorescence, MPD | calls only for hits at 25 µM | hit rate 0.05% among 63,000; call rule not given here
Target sequence (P48051 whole entry, looked up): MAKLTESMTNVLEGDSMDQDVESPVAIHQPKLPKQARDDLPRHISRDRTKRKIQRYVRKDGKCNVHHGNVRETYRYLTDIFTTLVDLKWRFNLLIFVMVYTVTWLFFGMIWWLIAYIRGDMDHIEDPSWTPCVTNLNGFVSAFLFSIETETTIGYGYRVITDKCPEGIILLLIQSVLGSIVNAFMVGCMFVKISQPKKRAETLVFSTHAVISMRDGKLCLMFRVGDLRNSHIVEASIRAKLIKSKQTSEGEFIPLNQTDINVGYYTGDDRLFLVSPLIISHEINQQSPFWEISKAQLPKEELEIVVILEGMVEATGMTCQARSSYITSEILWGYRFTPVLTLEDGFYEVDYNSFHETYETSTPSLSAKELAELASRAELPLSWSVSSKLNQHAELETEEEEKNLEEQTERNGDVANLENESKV
Starred values were filed as active, the others as inactive; i = inactive; + = active, no number. Many of the other results were omitted from the sample, so hits are more common in it than they were.

SMILES	GIRK2 activ
CCOC(=O)c1ccc(-n2c(C)cn3c4c(=O)n(CCN5CCCCC5)c(=O)n(C)c4nc23)cc1	i
O=C(Nc1cccc(Cl)c1F)c1nnn(-c2ccccc2)c1-c1ccccn1	+
Cc1nc(-c2nnc(NC(=O)c3ccc(S(=O)(=O)N(C)C)cc3)o2)cs1	i
COc1ccc(-n2cc(C(=O)OCC(=O)OC(C)(C)C)c3ccccc3c2=O)cc1	i
Cc1cc(C)nc(Nc2nc(CC(=O)N3CCc4ccccc4C3)cs2)n1	i
CCCn1c(=O)c2c(nc3n2CCN3c2cc(C)ccc2OC)n(C)c1=O	i
CSc1ccc(CNC(=O)c2nnn(-c3ccccc3C)c2-c2ccncc2)cc1	i
O=C(CCc1csc(NC(=O)c2ccc(=O)[nH]c2)n1)NC1CCCC1	i
COc1cccc2sc(N(C)CC(=O)NC(C)c3ccccc3)nc12 (stereo not drawn)	i
O=C(c1cc(C2CC2)on1)N1CCN(c2ccc(-c3noc(C(F)(F)F)n3)cn2)CC1	i
COc1ccccc1CNC(=O)c1ccc2c(=O)n(-c3ccc(F)cc3)c(N3CCCC3)nc2c1	i
CCOC(=O)c1cn[nH]c1S(=O)(=O)Nc1cccc(CC)c1	i
CCc1cccc(OCC(O)Cn2c(N3CCCCCC3)nc3c2c(=O)n(C)c(=O)n3C)c1 (stereo not drawn)	i
O=C(NCC1CCS(=O)(=O)C1)c1nc2ccccc2s1 (stereo not drawn)	i
Cc1cccc(-n2ccnc(SCC(=O)Nc3ccc(Cl)cc3)c2=O)c1	i
COC(=O)c1ccc2c(=O)n(-c3ccc(F)c(Cl)c3)c(N3CCN(C)CC3)nc2c1	i
CC1=[N+](CCCCS(=O)(=O)[O-])c2ccc3ccccc3c2C1(C)C	i
Cc1cc(NC(=O)c2ccc(S(=O)(=O)N3CCCCCC3)cc2)n(-c2nc3ccccc3s2)n1	i
COc1cc(/C=C2/SC(=S)N(c3ccccc3Cl)C2=O)ccc1O	+
N=C1C(c2nc3ccccc3[nH]2)=C(O)CN1Cc1ccc(F)cc1	i
O=C(c1ccc(=O)[nH]c1)N1CCC(COCc2ccccc2)CC1	i
CN(CC(=O)N1CCOCC1)S(=O)(=O)c1ccc(C(=O)NCc2cccnc2)o1	i
O=C(Cn1cnc2c([nH]c3ccc(Br)cc32)c1=O)N1CCN(c2ccccn2)CC1	i
CCOc1ccc(C(=O)NC(C)C(=O)Nc2nc3ccccc3[nH]2)cc1 (stereo not drawn)	i
O=C(Nc1nccs1)c1nnn(-c2ccccc2)c1-c1ccccn1	i
SMILES	GIRK2 activ
O=C(Cn1[nH]c(-c2ccc(Cl)cc2)cc1=O)Nc1ccc2c(c1)OCCO2	i
CCOc1ccc(-c2cc(C(=O)Nc3nnc(C(C)C)s3)no2)cc1	i
Cc1ccccc1-n1nnc(C(=O)Nc2nccs2)c1-c1ccncc1	i
COc1ccc(Cl)cc1C(=O)NCC1CCN(Cc2ccsc2)CC1	i
COc1cccc2cc(C(=O)NCC3(c4ccc(F)cc4)CC3)c(=O)oc12	i
CCOC(=O)N1CCN(C(=O)Cc2csc(Nc3cccc(C)n3)n2)CC1	i
COCCNC(=O)CSc1nc(-c2ccc(C)cc2)[nH]c1-c1ccccc1	i
CCOC(=O)Cn1c(=O)c2c(nc3n(-c4cccc(C)c4C)c(-c4ccccc4)cn23)n(C)c1=O	i
CCOC(=O)N1CCC(NC(=O)c2ccc(NC(=O)c3cn(C)nc3OC)cc2)CC1	i
COc1cccc(C(=O)Nc2cc(C)nn2-c2nc(-c3ccccc3)cs2)c1OC	i
CCn1c(=O)c2c(nc3n(-c4cc(OC)ccc4OC)c(-c4ccccc4)cn23)n(C)c1=O	+
NC(=O)COc1ccc2c(=O)c(-c3ccc(Cl)cc3)c(C(F)(F)F)oc2c1	+
CC(C)(C)OC(=O)COc1ccc2c(=O)c(-c3ccccc3)c(C(F)(F)F)oc2c1	i
COC(=O)N1CCc2ccc(Br)cc2C1C(=O)Nc1nccs1 (stereo not drawn)	+
CCc1cc(C(=O)Cc2ccc3c(c2)OCCCO3)c(O)cc1OC	i
COc1coc(C(=O)Nc2ccc(Oc3ccccc3)cc2)cc1=O	+
CCOC(=O)N1CCC(NC(=O)Cn2ccc3ccccc32)CC1	i
CSc1cccc(NC(=O)C(=O)NCC2(c3ccccc3)CCOCC2)c1	i
O=C(c1cc(-c2ccco2)on1)N1CCC(Oc2ccc(Cl)cn2)CC1	i
CCOC(=O)C1=C(C)N=c2s/c(=C/c3c(C)nn(C)c3C)c(=O)n2C1c1ccccc1 (stereo not drawn)	+
Cc1cc(C)n(-c2ncc(NC(=O)Nc3ccc(Cl)c(C(F)(F)F)c3)cn2)n1	i
Cc1ccc2c(c1)C(=O)OC(C)(C(=O)Nc1cc(C)on1)C2 (stereo not drawn)	i
O=C(NCCN1CCOCC1)c1cc2cc(Br)ccc2o1	i
CCCn1c(=O)c2c(nc3n(-c4cc(OC)ccc4OC)c(-c4ccccc4)cn23)n(C)c1=O	i
O=C(Cn1cccc(S(=O)(=O)N2CCOCC2)c1=O)Nc1ccccc1Cl	i
SMILES	GIRK2 activ
COc1ccccc1-c1coc2c3c(ccc2c1=O)OCN(CCCc1ccccc1)C3	i
CCOc1ccc(-c2nc(SCC(=O)NCCCOC)c(-c3ccccc3)[nH]2)cc1OC	i
NC(=O)CSc1ncccc1-c1nc2ccccc2[nH]1	i
O=C(Nc1ccc(CN2CCN(c3ccccn3)CC2)cc1)c1ccccc1C(F)(F)F	i
COc1ccc(-c2nc(CSc3nc4ccccc4n4c(C(C)C)nnc34)c(C)o2)cc1OC	i
COc1ccc(C(=O)NCCN2CCN(c3ccccc3)CC2)c(OC)c1OC	i
O=C(COc1ccc(Cl)cc1Cl)N1CCN(c2ccc3nncn3n2)CC1	i
CC1C(=O)N2CCCc3cc(NC(=O)C(=O)NCC(O)(c4ccccc4)C4CC4)cc1c32 (stereo not drawn)	+
N#Cc1ccc(Cl)cc1NC(=O)C(=O)NCC(c1cccs1)N1CCOCC1 (stereo not drawn)	i
Cc1[nH]ncc1CNC(=O)c1nnn(-c2ccccc2Cl)c1-c1ccccn1	i
O=C(Nc1nnc(C2CC(=O)N(c3ccccc3)C2)o1)c1ccc2c(c1)OCO2 (stereo not drawn)	i
CCOC(=O)c1cn[nH]c1S(=O)(=O)N1CCN(c2cccc(C)c2)C(C)C1 (stereo not drawn)	+
COc1ccc(NC(=O)c2nnn(-c3ccccc3C)c2-c2ccncc2)c(C)c1	+
O=C(Nc1nc(C(=O)NCc2nc3ccccc3[nH]2)co1)c1ccccc1	i
CN(C)CCCN1C(=O)C(O)=C(C(=O)c2cc3ccccc3o2)C1c1ccc(F)cc1 (stereo not drawn)	i
Cc1nnc(SCC(=O)Nc2ccc(F)cc2)c2c1cnn2-c1ccc(F)cc1	i
O=C(NCc1ccc(F)c(Cl)c1)c1nnn(-c2ccccc2)c1-c1ccccn1	i
CCc1ccc(-n2c(C)c(C)n3c4c(=O)n(CC(=O)OC)c(=O)n(C)c4nc23)cc1	i
O=C(Nc1cc(Cl)ccc1O)c1cnn2c1OCCC2	+
COc1ccc(C(=O)Nc2sc3c(c2-c2nc4ccccc4s2)CCN(C(C)=O)C3)c(OC)c1	i
COc1cccc(S(=O)(=O)Nc2ccc(C(=O)NCCc3ccc(OC)c(OC)c3)cc2)c1	i
O=C(CSc1nc(-c2ccccc2)[nH]c1-c1ccc(F)cc1)NCC1CCCO1 (stereo not drawn)	+
CC1C(=O)N2CCCc3cc(NC(=O)C(=O)NCC4(O)CCOc5ccccc54)cc1c32 (stereo not drawn)	i
Cc1nnsc1C(=O)N1CCN(Cc2c(C)noc2C)CC1	i
Cc1ccccc1-n1nnc(C(=O)NCc2ccc(Br)cc2)c1-c1ccncc1	i
COc1cc(C2=CC(=O)OC2CC(=O)O)c(OC)c(O)c1-c1ccc(O)cc1 (stereo not drawn)	i
CCn1cc(/C=c2/sc3n(c2=O)C(c2ccccc2)C(C(=O)Nc2ccccc2C)=C(C)N=3)c(C)n1 (stereo not drawn)	i
COc1coc(C(=O)Nc2ccc(C)c(Cl)c2)cc1=O	i
